Laboratory results taken from the supplement of paper PMC10338343.
± gives the standard deviation.

system: MILI (PIWIL2) piRISC loaded with L1MC piRNA (26 nt); assay: pre-steady-state target cleavage rate (min^-1); guide: L1MC piRNA 5'p-UAACUAAAUACUAUGCAAGCUGUAGG; MIWI and MILI are mouse PIWI proteins and EfPiwi is from a freshwater sponge; tags in brackets are library labels; higher = faster piRNA-guided slicing of the target; details: auxiliary factor: 500 nM mouse GTSF1
How it was run: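 In Cleave-'n-Seq, a transcribed, DNA-blocked target RNA library (0.1 nM) was combined with 1 nM active affinity-purified piRISC bearing one synthetic guide, with or without 500 nM GTSF1 partner protein. Reactions ran in HEPES–potassium acetate buffer at 33 °C for 0–8 or 0–960 min. Uncleaved targets were sequenced and normalised to depth and to weakly complementary targets, three trials were pooled, and k3 was capped at 0.0001 min^-1. The pre-steady-state cleavage rate was obtained by fitting a burst-and-steady-state model.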

Sequence | pre-steady-state target cleavage rate
UCCUGGAUGUCCUUGCAUUCUAUUUAGUUA | 0.00856 ± 0.0043
UCCUGGUACACGAUGCAUAGUAUUUACAAA | 0.00826 ± 0.0057
UCCUGGAUCAGCUUGCAUAGUAUUUAGCUA | 0.00534 ± 0.0036
UCCUGGUACAGCUUGCAUAGUUUUUACAAA | 0.0185 ± 0.0077
UCCUGGAUCAGCUUGGAUAGUAUUUACUUA | 0.107 ± 0.026
UCCUGGAUGAGCUUGCAUUGUAUUUUGUUA | 0.0997 ± 0.015
UCCUGGAUGUGGUUGCAUAGUAUUUAGAUA | 0.0485 ± 0.021
UCCUGGAUGUCGUUGCAUAGUAUUUCGUUA | 0.0162 ± 0.0076
UCCUCCUACACGUUGCAUAGUAUUUUCAAA | 0.0568 ± 0.017
UCCUGGAUGUCGUAGCAUAGUAAUUAGUUA | 0.0159 ± 0.0054
UCCUGGAUCAGCAUGCAUAGUAUUUACAAA | 0.0991 ± 0.019

same assay, conditions: auxiliary factor: none (no GTSF1)

Sequence | pre-steady-state target cleavage rate
UCCUGGAUGUCGAACGUUAGUAUAUAGUUA | < 0.0001
UCCUGGAUGUCGAAGCAUAGUAAAAUCAAA [g9:g16:cont:t1A] | < 0.0001
UCCUGGAUGUCGAACGUAAGUAUUUAGUAUA | < 0.0001
UCCUGGAUGUCGAACGUAUGAUUUUAGUUA | < 0.0001
UCCUGGAUGUCGAACCAUGAGUAUUUAGUUA | < 0.0001
